Holding throughout (test): DAPPL (digital affinity profiling via proximity ligation, sequencing); 10 mM Tris-HCl pH 7.5, 50 mM NaCl, 1 mM DTT, 4% glycerol, room temperature, 30 min; GST-TFs on glutathione beads, 16-mer random dsDNA library, 0.1% formaldehyde crosslink after washing; high values mean tight binding
What all share (conditions): protein: recombinant; tags: N-terminal GST; dsDNA, one strand shown

Assay [1] has as its target T1, FLI1 (Homo sapiens, UniProt Q01543 1-452).
T1 sequence: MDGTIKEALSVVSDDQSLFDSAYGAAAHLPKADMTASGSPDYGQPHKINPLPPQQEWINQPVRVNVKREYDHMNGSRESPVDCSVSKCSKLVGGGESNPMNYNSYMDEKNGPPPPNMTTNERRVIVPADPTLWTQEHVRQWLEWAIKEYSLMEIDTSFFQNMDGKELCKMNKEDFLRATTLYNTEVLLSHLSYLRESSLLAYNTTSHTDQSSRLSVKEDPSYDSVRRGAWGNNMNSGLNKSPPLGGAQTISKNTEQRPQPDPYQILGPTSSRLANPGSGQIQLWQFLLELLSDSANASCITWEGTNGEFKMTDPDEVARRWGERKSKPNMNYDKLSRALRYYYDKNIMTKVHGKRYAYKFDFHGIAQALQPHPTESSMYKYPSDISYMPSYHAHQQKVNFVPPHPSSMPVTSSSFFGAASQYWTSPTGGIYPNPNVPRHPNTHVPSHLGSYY
In short, it runs like this: (§1)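 Beads coated with glutathione captured GST-fused human transcription factors that had been expressed in yeast, and the factors were then given DNA barcodes and pooled with a tag-only sample. The pools were incubated with 200 nmole of a random double-stranded 16-mer DNA library in Tris/NaCl/DTT/glycerol buffer for 30 min at room temperature, washed, crosslinked with 0.1% formaldehyde and proximity-ligated with BsaI/T4 ligase at 37 °C for 1 h. PCR amplification and Illumina NextSeq500 sequencing came last. Binding signal is each hexamer's read frequency for a factor divided by its frequency for the tag-only sample.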

Assay [2] deals with T2, GABPA (Homo sapiens, UniProt Q06546 1-454).
T2 sequence: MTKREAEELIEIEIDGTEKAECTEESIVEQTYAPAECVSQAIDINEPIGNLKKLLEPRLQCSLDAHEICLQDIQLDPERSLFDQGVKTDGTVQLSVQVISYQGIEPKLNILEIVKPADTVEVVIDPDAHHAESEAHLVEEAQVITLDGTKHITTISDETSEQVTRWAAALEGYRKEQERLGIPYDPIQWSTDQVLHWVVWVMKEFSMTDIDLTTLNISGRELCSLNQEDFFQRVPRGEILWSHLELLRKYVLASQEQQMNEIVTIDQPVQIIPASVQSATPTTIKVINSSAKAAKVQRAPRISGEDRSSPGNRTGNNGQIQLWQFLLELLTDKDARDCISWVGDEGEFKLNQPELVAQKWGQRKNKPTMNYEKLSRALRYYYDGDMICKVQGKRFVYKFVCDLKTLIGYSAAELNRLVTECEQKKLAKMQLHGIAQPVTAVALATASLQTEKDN
In short, it runs like this: as §1

The target in assay [3] is T3, ERG (Homo sapiens, UniProt P11308 1-479).
T3 sequence: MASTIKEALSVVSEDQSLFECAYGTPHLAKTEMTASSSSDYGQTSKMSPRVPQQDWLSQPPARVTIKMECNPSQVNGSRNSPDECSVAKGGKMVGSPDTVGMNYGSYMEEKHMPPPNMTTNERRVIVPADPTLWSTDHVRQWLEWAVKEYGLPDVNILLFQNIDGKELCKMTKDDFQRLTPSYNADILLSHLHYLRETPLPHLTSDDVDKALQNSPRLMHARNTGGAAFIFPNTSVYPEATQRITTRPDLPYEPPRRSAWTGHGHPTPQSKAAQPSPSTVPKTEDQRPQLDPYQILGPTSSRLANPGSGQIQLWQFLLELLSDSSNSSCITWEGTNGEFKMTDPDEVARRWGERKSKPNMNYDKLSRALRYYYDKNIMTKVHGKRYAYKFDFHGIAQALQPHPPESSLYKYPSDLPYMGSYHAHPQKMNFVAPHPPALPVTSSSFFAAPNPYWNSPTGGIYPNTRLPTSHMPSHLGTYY
The method in brief:
as §1

Assay [4] has as its target ELF1 (Homo sapiens, UniProt P32519 1-619). In short, it runs like this: as §1
Assay [5] deals with SPIB (Homo sapiens, UniProt Q01892 1-262). The method in brief:
as §1

Assay [6] deals with ETV5 (Homo sapiens, UniProt P41161 1-510). In short, it runs like this:
as §1

The target in assay [7] is T4, SPIC (Homo sapiens, UniProt Q8N5J4 1-248).
T4 sequence: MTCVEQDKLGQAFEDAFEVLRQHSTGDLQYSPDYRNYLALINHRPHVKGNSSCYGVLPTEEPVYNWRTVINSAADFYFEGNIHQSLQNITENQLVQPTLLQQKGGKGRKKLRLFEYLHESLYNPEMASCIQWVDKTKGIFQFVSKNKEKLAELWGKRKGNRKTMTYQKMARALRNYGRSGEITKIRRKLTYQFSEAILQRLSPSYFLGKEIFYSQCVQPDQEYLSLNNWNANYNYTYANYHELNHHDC
The method in brief:
as §1

Assay [8] addresses ELF4 (Homo sapiens, UniProt Q99607 1-663). In short, it runs like this:
as §1

Assay [9] addresses ETV1 (Homo sapiens, UniProt P50549 1-477). The method in brief: as §1
Assay [10] addresses T5, ETV3L (Homo sapiens, UniProt Q6ZN32 1-361).
T5 sequence: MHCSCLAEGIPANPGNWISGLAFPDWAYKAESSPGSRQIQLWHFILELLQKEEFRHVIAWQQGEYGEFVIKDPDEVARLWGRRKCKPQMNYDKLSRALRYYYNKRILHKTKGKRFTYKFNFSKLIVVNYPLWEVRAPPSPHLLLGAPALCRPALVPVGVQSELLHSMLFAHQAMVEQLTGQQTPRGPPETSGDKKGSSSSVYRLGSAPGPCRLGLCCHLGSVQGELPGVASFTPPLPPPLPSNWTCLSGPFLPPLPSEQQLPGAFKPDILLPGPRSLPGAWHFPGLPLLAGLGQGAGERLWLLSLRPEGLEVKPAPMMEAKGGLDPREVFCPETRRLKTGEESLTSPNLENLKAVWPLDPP
In short, it runs like this: as §1

Assay [11] addresses ETV6 (Homo sapiens, UniProt P41212 1-452). In short, it runs like this: as §1
Assay [12] addresses T6, EHF (Homo sapiens, UniProt Q9NZC4 1-300).
T6 sequence: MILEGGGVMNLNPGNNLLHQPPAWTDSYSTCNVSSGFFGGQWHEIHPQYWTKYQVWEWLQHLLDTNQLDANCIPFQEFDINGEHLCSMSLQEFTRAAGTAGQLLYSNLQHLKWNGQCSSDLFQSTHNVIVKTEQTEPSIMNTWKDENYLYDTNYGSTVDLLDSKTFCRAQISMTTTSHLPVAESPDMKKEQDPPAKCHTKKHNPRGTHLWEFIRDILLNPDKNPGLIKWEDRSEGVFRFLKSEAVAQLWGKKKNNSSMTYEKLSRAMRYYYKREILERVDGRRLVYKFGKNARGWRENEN
In short, it runs like this: as §1

Assay [13] concerns the target SPI1 (Homo sapiens, UniProt P17947 1-270). The method in brief:
as §1

Assay [14] deals with T7, ELK3 (Homo sapiens, UniProt P41970 1-407).
T7 sequence: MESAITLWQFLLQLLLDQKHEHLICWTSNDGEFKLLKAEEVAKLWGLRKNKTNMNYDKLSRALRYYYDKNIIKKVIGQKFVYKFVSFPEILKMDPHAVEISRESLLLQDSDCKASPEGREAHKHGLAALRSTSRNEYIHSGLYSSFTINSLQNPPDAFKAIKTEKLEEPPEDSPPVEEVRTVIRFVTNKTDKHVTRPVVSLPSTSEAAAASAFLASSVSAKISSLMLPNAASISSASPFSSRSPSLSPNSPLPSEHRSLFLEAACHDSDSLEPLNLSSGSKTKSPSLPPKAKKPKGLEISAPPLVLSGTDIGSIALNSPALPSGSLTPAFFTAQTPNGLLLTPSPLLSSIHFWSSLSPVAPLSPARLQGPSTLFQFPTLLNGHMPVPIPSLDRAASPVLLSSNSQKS
The method in brief: as §1

Assay [15] deals with T8, FEV (Homo sapiens, UniProt Q99581 1-238).
T8 sequence: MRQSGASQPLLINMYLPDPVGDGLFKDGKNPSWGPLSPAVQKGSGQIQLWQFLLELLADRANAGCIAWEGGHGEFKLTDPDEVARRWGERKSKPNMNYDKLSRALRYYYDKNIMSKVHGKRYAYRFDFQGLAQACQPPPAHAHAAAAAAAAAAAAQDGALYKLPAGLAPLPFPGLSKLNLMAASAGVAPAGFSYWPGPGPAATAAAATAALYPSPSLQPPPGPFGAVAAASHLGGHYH
In short, it runs like this:
as §1

The target of assay [16] is T9, ERF (Homo sapiens, UniProt P50548 1-548).
T9 sequence: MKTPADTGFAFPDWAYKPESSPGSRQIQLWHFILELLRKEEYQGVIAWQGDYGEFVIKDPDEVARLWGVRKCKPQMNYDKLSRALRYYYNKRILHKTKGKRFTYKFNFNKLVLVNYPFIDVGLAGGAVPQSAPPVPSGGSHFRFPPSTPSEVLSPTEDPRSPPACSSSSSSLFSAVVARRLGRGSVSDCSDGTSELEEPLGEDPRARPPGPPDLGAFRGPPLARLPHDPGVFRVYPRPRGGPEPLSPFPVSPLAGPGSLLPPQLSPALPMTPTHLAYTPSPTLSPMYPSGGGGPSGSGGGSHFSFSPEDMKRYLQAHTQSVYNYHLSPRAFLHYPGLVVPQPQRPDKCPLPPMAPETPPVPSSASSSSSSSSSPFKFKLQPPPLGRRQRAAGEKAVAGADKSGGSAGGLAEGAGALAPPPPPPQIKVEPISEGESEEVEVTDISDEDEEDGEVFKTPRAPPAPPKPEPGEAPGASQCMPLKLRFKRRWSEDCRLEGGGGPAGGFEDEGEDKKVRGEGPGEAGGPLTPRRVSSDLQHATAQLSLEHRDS
The method in brief:
as §1

Assay [17] addresses T10, ETS2 (Homo sapiens, UniProt P15036 1-469).
T10 sequence: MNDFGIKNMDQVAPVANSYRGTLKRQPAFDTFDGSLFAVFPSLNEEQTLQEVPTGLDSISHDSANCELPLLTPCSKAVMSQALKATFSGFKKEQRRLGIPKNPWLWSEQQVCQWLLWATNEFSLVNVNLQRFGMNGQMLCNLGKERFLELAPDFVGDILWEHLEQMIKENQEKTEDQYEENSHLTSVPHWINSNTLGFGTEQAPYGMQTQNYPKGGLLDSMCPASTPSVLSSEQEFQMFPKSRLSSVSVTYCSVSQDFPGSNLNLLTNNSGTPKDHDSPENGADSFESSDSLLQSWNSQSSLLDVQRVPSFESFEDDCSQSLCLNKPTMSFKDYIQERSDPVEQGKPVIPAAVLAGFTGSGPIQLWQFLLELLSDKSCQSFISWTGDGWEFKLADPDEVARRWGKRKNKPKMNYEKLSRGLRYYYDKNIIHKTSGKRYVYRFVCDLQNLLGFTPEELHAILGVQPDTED
In short, it runs like this:
as §1

Assay [18] concerns the target T11, ELF5 (Homo sapiens, UniProt Q9UKW6-2 1-255).
T11 sequence: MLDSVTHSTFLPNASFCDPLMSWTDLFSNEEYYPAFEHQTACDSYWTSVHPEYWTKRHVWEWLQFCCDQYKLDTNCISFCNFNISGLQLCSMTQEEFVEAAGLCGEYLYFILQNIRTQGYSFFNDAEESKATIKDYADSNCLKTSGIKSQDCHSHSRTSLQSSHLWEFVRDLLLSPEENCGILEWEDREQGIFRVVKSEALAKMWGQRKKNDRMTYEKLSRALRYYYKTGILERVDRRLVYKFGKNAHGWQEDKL
In short, it runs like this: as §1

The target of assay [19] is T12, ETV3 (Homo sapiens, UniProt P41162-2 1-143).
T12 sequence: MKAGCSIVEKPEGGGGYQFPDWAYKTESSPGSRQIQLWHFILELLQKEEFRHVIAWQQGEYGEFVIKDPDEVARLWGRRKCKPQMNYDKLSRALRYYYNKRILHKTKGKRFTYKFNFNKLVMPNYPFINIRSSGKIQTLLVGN
The method in brief:
as §1

These results are taken from publication PMC7862700, “An all-to-all approach to the identification of sequence-specific readers for epigenetic DNA modifications on cytosine”.

Sequence of ETV1 (P50549 whole entry): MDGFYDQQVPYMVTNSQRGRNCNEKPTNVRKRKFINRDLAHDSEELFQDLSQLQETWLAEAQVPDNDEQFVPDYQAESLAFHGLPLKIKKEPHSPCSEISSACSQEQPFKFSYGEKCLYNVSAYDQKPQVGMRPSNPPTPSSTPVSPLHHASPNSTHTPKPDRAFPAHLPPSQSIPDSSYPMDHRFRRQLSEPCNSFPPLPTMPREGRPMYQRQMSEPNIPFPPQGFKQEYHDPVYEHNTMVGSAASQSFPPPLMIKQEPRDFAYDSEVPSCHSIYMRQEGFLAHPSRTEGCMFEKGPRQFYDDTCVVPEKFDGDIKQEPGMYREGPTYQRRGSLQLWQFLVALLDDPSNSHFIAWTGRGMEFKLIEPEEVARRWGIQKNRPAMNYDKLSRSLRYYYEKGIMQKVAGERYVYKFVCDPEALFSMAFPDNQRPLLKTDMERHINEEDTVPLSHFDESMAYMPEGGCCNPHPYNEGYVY
Sequence of ELF4 (Q99607 whole entry): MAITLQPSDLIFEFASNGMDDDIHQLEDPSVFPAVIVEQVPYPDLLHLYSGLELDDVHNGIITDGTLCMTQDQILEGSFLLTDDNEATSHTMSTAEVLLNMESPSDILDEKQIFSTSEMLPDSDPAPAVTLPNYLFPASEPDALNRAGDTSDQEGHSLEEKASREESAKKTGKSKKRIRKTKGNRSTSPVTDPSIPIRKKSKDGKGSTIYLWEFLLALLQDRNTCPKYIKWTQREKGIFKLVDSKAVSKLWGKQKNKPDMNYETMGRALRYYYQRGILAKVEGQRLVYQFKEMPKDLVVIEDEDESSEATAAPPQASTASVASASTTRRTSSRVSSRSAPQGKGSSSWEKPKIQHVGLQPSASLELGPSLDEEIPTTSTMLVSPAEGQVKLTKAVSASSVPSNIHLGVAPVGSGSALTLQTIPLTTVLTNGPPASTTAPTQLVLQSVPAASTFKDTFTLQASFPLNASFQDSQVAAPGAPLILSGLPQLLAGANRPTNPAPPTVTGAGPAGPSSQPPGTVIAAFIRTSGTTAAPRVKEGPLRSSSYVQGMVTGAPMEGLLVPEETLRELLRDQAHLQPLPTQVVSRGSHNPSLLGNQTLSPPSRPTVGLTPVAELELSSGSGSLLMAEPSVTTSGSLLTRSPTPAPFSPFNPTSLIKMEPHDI
Sequence of SPIB (Q01892 whole entry): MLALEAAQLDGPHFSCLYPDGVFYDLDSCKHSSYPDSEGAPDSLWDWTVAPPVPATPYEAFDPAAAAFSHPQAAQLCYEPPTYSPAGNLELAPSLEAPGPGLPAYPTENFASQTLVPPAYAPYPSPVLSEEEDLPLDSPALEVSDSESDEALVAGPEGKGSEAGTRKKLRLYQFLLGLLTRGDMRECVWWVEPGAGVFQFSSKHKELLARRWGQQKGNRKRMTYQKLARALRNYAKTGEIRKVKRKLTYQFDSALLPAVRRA
Sequence of ELF1 (P32519 whole entry): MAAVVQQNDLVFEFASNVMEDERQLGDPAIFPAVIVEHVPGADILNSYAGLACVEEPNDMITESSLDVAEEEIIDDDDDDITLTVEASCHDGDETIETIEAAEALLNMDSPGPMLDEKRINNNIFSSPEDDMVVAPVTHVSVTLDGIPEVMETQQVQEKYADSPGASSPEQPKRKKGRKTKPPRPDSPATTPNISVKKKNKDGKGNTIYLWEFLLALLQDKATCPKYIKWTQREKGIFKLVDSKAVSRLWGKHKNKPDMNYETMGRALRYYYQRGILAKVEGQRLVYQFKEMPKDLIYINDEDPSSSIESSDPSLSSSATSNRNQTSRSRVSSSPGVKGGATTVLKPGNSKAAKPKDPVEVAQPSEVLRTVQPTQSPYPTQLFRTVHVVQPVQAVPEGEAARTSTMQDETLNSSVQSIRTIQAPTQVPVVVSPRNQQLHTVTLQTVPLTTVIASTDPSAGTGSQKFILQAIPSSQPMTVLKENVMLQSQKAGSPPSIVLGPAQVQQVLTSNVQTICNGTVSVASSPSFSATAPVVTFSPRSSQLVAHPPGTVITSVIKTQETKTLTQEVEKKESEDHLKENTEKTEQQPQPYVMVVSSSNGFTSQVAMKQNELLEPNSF
Sequence of ETV6 (P41212 whole entry): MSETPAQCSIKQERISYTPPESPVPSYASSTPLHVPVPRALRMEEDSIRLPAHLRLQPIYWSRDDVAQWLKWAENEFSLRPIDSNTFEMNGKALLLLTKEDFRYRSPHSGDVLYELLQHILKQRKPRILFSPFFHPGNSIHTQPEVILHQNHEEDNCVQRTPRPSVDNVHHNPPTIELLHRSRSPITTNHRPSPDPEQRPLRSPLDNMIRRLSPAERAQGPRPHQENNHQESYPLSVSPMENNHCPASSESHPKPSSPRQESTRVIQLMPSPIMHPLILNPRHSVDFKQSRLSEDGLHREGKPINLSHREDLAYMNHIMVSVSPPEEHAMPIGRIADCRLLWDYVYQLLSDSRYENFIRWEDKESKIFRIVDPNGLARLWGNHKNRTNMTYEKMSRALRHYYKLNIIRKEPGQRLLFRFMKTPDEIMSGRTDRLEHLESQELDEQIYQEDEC
Sequence of ETV5 (P41161 whole entry): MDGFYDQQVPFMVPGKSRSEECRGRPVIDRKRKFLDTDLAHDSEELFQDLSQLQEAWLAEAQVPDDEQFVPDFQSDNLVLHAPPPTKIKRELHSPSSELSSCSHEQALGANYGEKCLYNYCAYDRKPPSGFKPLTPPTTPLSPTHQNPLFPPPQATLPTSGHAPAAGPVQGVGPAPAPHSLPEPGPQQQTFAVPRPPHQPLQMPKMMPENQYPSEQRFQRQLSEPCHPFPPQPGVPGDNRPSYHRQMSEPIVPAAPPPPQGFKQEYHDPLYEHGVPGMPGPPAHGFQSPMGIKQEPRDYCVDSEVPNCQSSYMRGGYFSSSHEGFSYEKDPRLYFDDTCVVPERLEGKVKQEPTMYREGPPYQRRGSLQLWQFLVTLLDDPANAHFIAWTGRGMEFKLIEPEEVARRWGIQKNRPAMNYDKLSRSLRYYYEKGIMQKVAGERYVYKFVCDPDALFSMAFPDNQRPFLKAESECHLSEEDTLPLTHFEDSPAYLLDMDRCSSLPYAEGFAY

Consider GGCTCG, for which the binding signal is 1.06 fold enrichment (6-mer frequency, TF over GST control) in assay [1]; 1.02 fold enrichment (6-mer frequency, TF over GST control) in [2]; 1.02 fold enrichment (6-mer frequency, TF over GST control) in [3]; 1.05 fold enrichment (6-mer frequency, TF over GST control) in [4]; 1.12 fold enrichment (6-mer frequency, TF over GST control) in assay [5]; 1.01 fold enrichment (6-mer frequency, TF over GST control) in [6]. Besides, the binding signal in [7] is 1.12 fold enrichment (6-mer frequency, TF over GST control); in assay [8], 1.06 fold enrichment (6-mer frequency, TF over GST control); in [9], 1.01 fold enrichment (6-mer frequency, TF over GST control); in assay [10], 1.09 fold enrichment (6-mer frequency, TF over GST control); in [11], 1.06 fold enrichment (6-mer frequency, TF over GST control).

Turning to ATACCG, the binding signal in assay [1] is 1.16 fold enrichment (6-mer frequency, TF over GST control); in assay [2], 1.02 fold enrichment (6-mer frequency, TF over GST control); in [3], 1.16 fold enrichment (6-mer frequency, TF over GST control); in assay [4], 1.11 fold enrichment (6-mer frequency, TF over GST control); in assay [12], 1.12 fold enrichment (6-mer frequency, TF over GST control); in [13] it was 1.06 fold enrichment (6-mer frequency, TF over GST control). Further, the binding signal was 1.12 fold enrichment (6-mer frequency, TF over GST control) in assay [5]; 1.15 fold enrichment (6-mer frequency, TF over GST control) in [14]; 1.25 fold enrichment (6-mer frequency, TF over GST control) in [15]; 1.1 fold enrichment (6-mer frequency, TF over GST control) in [6]; 1.05 fold enrichment (6-mer frequency, TF over GST control) in [7]; 1.12 fold enrichment (6-mer frequency, TF over GST control) in assay [8]. For the same sequence, the binding signal in assay [9] was 1.14 fold enrichment (6-mer frequency, TF over GST control); in [16], 1.08 fold enrichment (6-mer frequency, TF over GST control); in [10], 1.1 fold enrichment (6-mer frequency, TF over GST control); in assay [17] it was 1.11 fold enrichment (6-mer frequency, TF over GST control); in assay [18], 1.13 fold enrichment (6-mer frequency, TF over GST control); in assay [19], 1.2 fold enrichment (6-mer frequency, TF over GST control). The binding signal in assay [11] was 1.09 fold enrichment (6-mer frequency, TF over GST control).
